Results published in PubChem BioAssay AID624116 (National Center for Advancing Translational Sciences (NCATS), 2012).
Inconclusive results are not listed. Active and inactive are the calls of the source. The call rests on the fitted dose curve; in most records, active means well fitted activation curve with a large enough effect; inconclusive means small, poorly fitted or top-dose-only effect; inactive means no such curve, though single readings can be large or run the other way.

Assay: qHTS Assay for Rab9 Promoter Activators: Hit Validation Using Renilla Luciferase Read-Out for Rab9; further: % of control where 0% means no effect
Settings: Huh7 Rab9 promoter Renilla luciferase reporter, 24 h; series mostly up to 76.9 µM; activation, negative = inhibition: at the top concentration
Text: Niemann Pick Type C (NPC) is a rare neurodegenerative lipidosis that is characterized by lipid storage in the endosomal/lysosomal system. Treatment modalities for this devastating disease are currently non-existent due to the severe obstacles associated with accessing the central nervous system with proteins or genes. The majority of mutations causing NPC disease are missense mutations that are distributed throughout the length of the NPC1 protein, with the most prevalent being the I1061T allele. Although NPC1 mutant proteins may be functional, they are typically trapped in the ER due to misfolding. […] We have developed and optimized a cell based renilla luciferase reporter assay in 1536 well format for the identification of up-regulators of the mutant Rab9 promoter. This assay presents data on the validation of hits from the primary screen, which used a firefly luciferase read-out. NIH Chemical Genomics Center [NCGC] NIH Molecular Libraries Probe Production centers Network [MLPCN] MLPCN Grant: MH089375 Assay Submitter (PI): Yiannis A. Ioannou
Huh7 cells stably expressing NPC promoter-luciferase will be seeded at 1,500 cells/well in 5 uL in 1,536-well white opaque plates with 23 nL/well of compound in DMSO solution. The assay plates will be incubated at 37 deg C for 24 hours, after which 3 uL/well BriteLite plus luciferase detection reagent mixture (Perkin Elmer) will be added. Luminescence signal will be measured in a ViewLux plate reader (Perkin Elmer) after a 10 minute incubation at the room temperature.

| Compound | activation, negative = inhibition |
| --- | --- |
| COc1cccc(CCNCc2ccc(SC)cc2)c1 | -12.3% (inactive) |
| O=C1c2ccccc2C(=O)N1Cc1nc2ccccc2c(=O)n1-c1cccnc1 | -4.75% (inactive) |
| Cc1cccn2c(NCC3CCCO3)c(C(C)C)nc12 (stereo unspecified) | -5.59% (inactive) |
| CN1CCc2cc3c(c4c2C1Cc1ccccc1-4)OCO3 (stereo unspecified) | -35.6% (inactive) |
| COc1ccc(C(CC(=O)N2CCC3(CC2)OCCO3)NS(=O)(=O)c2ccc(F)cc2)cc1 (stereo unspecified) | 15.6% (inactive) |
| CCC(=NCc1cccnc1)c1c(O)n(-c2ccccc2)c(=O)[nH]c1=O | -4.69% (inactive) |
